Bioassay records as filed in PubChem.
PLC-beta3 inh – blocks human PLC-beta3 enzyme activity; Q01970; Purified PLC-beta3, fluorogenic substrate, fluorescence; inhibition, % at 12.2 µM; actives 0.18% (n = 370,000);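 further: 0% = median of compound wells on plate and 100% = full blocker control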
MsrA act – activators of bovine methionine sulfoxide reductase A; actives 0.3% (n = 360,000); activation, % at 10.6 µM; purified bovine MsrA, absorbance read-out; in the data active means activation above about 7.5%;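 further: 0% = vehicle and 100% = reference activator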
MsrA inhibitor – inhibits bovine methionine sulfoxide reductase A. purified bovine MsrA, absorbance read-out. inhibition, % at 15.5 µM. actives 0.75% (n = 360,000). AID 651718; in the data active means inhibition above about 4.5%;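 further: 0% = vehicle wells with enzyme and 100% = reference inhibitor wells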
PLC-gamma1 inh – blocks human PLC-gamma1 enzyme activity. P19174. purified PLC-gamma1, fluorogenic substrate, fluorescence. inhibition, % at 12.2 µM. actives 0.84% (n = 370,000); in the data active means inhibition above about 9.5%
PLCg1 ctr – PLC-gamma1 inhibition, counter-screen for PLC-beta3 hits; shares compounds with PLC-gamma1 inh; purified PLC-gamma1, fluorogenic substrate, fluorescence; inhibition, % at 12.3 µM; actives 3.1% (n = 3,300); in the data active means inhibition above about 9.5%
PLCbeta3 conf – confirmation of human PLC-beta3 inhibitors; inhibition, % at 12.3 µM; AID 743261; shares compounds with PLC-gamma1 inh; actives 1% (n = 3,300); purified PLC-beta3, fluorogenic substrate fluorescence
Numbers without * were called inactive; · = not tested or not shown. Only some compounds are listed: those with a hit (about 1.9% of all), similar ones and a draw of the others. Unless noted, no stated cut-off is given here; in the data, active means inhibition above about 11%; inactive means the rest.

SMILES | PLC-beta3 inh | MsrA act | MsrA inhibitor | PLC-gamma1 inh | PLCg1 ctr | PLCbeta3 conf
C=CCN1[C@@H](CC(C)C)COc2cccc(N3CCSCC3)c2S1(=O)=O | 0.7 | · | · | 0.5 | · | ·
Cc1ccc(C(=O)N2c3ccccc3OCC2C)cc1 (stereo unspecified) | -0.9 | -2.2 | 0.2 | 0.4 | · | ·
COc1ccc(CCNC(=O)c2c(O)c3c([nH]c2=O)CCCC3)cc1 | 9.4 | 0.9 | 1.7 | 11.1* | -3.8 | -3.8
COc1ccc(NC(=O)Cc2ccc(C)cc2)c([N+](=O)[O-])c1 | 14.4* | -1.4 | 1.6 | 8.0 | -3.3 | 5.9
COc1ccc(CC(=O)NCC2CCCN(Cc3cc(OC)cc(OC)c3)C2)cc1 (stereo unspecified) | 0.9 | -3.0 | 1.4 | 13.0* | -5.0 | -3.5
CC(C)CN1C(=O)C[C@@]2(C(=O)N(C)c3ccc(NC(=O)C(C)(C)C)cc32)C1c1ccccc1 (stereo partly specified) | -1.8 | · | · | -2.0 | · | ·
O=C(O)c1[nH]c2ccccc2c1C(c1ccccc1)c1c(C(=O)O)[nH]c2ccccc12 | -5.6 | -2.9 | -0.5 | 4.2 | · | ·
COc1cc(NCCCCC(C)N)c2nccc(C)c2c1 (stereo unspecified) | -8.7 | 1.0 | -1.0 | -5.4 | · | ·
CCOC(=O)C1(CCc2ccccc2)CCN(Cc2ccccn2)CC1 | 0.9 | -1.7 | 2.4 | 9.9* | -6.8 | -0.8
CCN(CC)CCNC(=O)C1(O)c2cc(Br)ccc2NC(=O)N1c1ccc(Cl)cc1 (stereo unspecified) | 6.8 | -2.4 | 2.0 | 11.8* | -4.7 | -2.3
CCOc1cc(OCC)cc(C(=O)N2CCC[C@@H]2C(=O)N2CCC[C@H]2C(=O)NCc2ccccc2)c1 | 10.6 | · | 0.6 | 2.6 | · | ·
CCOC(=O)c1ccc(N2C(=O)Cc3ccccc3C2=O)cc1 | -21.8 | -3.7 | -0.5 | -14.6 | · | ·
COc1ccc(C)cc1S(=O)(=O)Nc1ccccc1C | 10.0 | -2.3 | 1.6 | 11.4* | -5.8 | -4.2
COC(=O)c1cc2c(c3c4cc(OC)ccc4n(C(=O)c4ccccc4)c13)C(=O)N(C1CCCCC1)C2 | -69.8 | · | 0.5 | -48.6 | · | ·
O=C(O)c1ccccc1C=NN1CCCCCC1 | -10.1 | -1.0 | -0.7 | -8.5 | · | ·
CC(C)[C@H](NC(=O)c1ccccc1)C(=O)OCc1nnc(-c2ccccc2)o1 | -4.5 | -1.2 | 1.2 | 12.2* | -2.7 | -1.0
O=C(NC1CCCN(Cc2ccc(Cl)cc2)C1)c1ccnc(Cl)c1 (stereo unspecified) | -13.4 | -0.8 | 1.6 | 11.1* | -7.8 | -2.2
Cc1ccc(S(=O)(=O)N(C)[C@H]2C[C@H]3c4cc(-c5ccc6c(c5)OCO6)ccc4CCN3C[C@H]2[C@H](C)O)cc1 | -5.6 | · | 1.5 | -2.4 | · | ·
O=C(c1ccc(Cl)cc1)N1CCCOC1 | 12.6* | -3.6 | 0.0 | 16.2* | 3.8 | 1.6
CC(C)(C)c1ccc(OCC(O)CN2CCN(C(=O)c3ccccc3)CC2)cc1 (stereo unspecified) | 8.8 | -4.0 | -1.0 | 13.9* | -0.7 | -0.2
CCCc1cn(-c2ccc3c(c2)[C@@]2(CC(=O)N(C)C2c2ccccc2)C(=O)N3CC(C)C)nn1 (stereo partly specified) | 1.8 | · | · | 1.8 | · | ·
COc1ccc2nc(NC(=O)CN3C(=O)NC4(CCCCC4)C3=O)sc2c1 | -3.2 | -11.8 | -0.2 | 0.4 | · | ·
COc1ccccc1/C=C(/C(=O)OCC(=O)Nc1ccccc1C)c1ccccc1 | 0.9 | -1.5 | 1.2 | 3.5 | · | ·
Cc1ccc(/C=N\NC(=O)Cn2c(C)nc3ccccc32)o1 | 4.4 | -1.0 | 0.9 | 9.8* | -5.2 | 0.5
O=C(c1ccc(Cl)cc1)N1CCN(c2ccc(F)cc2)CC1 | 4.6 | -6.0 | 0.5 | 10.5* | -4.4 | 0.5
SMILES | PLC-beta3 inh | MsrA act | MsrA inhibitor | PLC-gamma1 inh | PLCg1 ctr | PLCbeta3 conf
S=C(NCCCc1cnc[nH]1)NCCCN(Cc1ccccc1)c1ccc(Br)cn1 | 1.3 | -2.2 | -0.2 | 3.9 | · | ·
CCn1nc(C(=O)N[C@@H](CCSC)c2nc3ccccc3[nH]2)c2ccccc2c1=O | -0.8 | -1.1 | -0.5 | -0.3 | · | ·
Cc1nnc(N/N=C/c2c(Cl)cccc2Cl)n1N | 4.8 | 5.7 | -0.2 | 4.6 | · | ·
Cc1ccc(C(=O)N[C@H](C(=O)OCc2nnc(-c3ccccc3)o2)C(C)C)cc1 | -6.2 | -3.3 | 2.4 | -0.6 | · | ·
CCN(Cc1ccccc1)C(=O)Cn1cc2c(n1)CCCC2 | 6.4 | -6.1 | 0.5 | 10.1* | -5.7 | -1.5
Cc1ccc(C(=O)Nc2nnc([C@H]3C[C@H](O)[C@@H](CO)O3)s2)cc1 | 3.8 | 3.0 | -0.3 | 0.6 | · | ·
CCn1c2c(n(C(C)=O)c1=O)C=C(C(=O)N1CCCC1)C(C)C(c1ccccc1)=C2 (stereo unspecified) | -75.5 | · | 0.9 | -56.7 | · | ·
CCOC(=O)c1ccc(N2N=C(C)/C(=C/C=C/c3ccco3)C2=O)cc1 | 1.1 | -2.2 | -0.9 | 0.2 | · | ·
O=C1CCN(Cc2ccc(O)cc2)CCN1[C@H](CO)c1ccccc1 | 3.8 | -10.4 | 0.4 | 9.7* | -1.9 | -0.9
COc1ccc(N2C(=O)c3[nH]nc(-c4ccccc4)c3C2c2ccc(Br)cc2)cc1 (stereo unspecified) | -1.3 | · | 0.3 | 2.5 | · | ·
O=C(Nc1ccc2c(c1)OCO2)c1cccc(S(=O)(=O)N2CCCC2)c1 | 11.1* | -2.0 | 0.4 | 6.1 | -3.9 | 0.6
O=[N+]([O-])c1cc(/C=N/O)ccc1N1CCCC1 | -3.3 | -4.3 | 3.0 | 6.2 | · | ·
O=C(NCC(=O)N1CCN(c2ncccn2)CC1)c1ccccc1OC(F)F | -4.7 | -2.9 | 1.2 | -1.7 | · | ·
CC(C)c1ccccc1NC(=O)Nc1ccc2c(c1)OCO2 | 3.1 | -1.3 | 0.1 | 11.6* | 9.7* | 2.3
Cn1c(C(O)c2ccc(Br)cc2)nc(Cl)c1Cl (stereo unspecified) | -12.7 | -2.4 | -0.3 | 3.7 | · | ·
CCCCN(CCCC)CC(O)COc1ccccc1C(=O)Nc1ccccc1 (stereo unspecified) | 10.8* | -9.8 | 0.8 | 6.5 | -0.4 | -0.4
Cc1ccc(C(C(=O)NC2CCCCC2)N(CC2CCCO2)C(=O)CNC(=O)c2ccco2)cc1 (stereo unspecified) | 4.1 | -5.7 | 1.9 | 10.0* | -4.1 | -4.1
Cc1nn(C(C)C(=O)N2CCOCC2)c(C)c1[N+](=O)[O-] (stereo unspecified) | 3.0 | -1.3 | -0.8 | 11.4* | -4.5 | -10.4
C=CCN(Cc1ccc(Cl)s1)C(=O)c1ccc(F)c(S(=O)(=O)N2CCOCC2)c1 | 4.8 | -1.8 | -1.2 | 79.6* | 0.4 | -2.7
O=C(Nc1ccccc1)Nc1nnc(Cc2ccccc2F)s1 | 6.0 | -3.0 | -0.6 | 4.9 | · | ·
